Source: the supplement of paper PMC3334620
In all, about 33,000 sequences were measured (“E-score (-0.5 to 0.5)”: median about -0.012, highest 2% from about 0.29 on). Shown is part of a subset that was picked to be rich in the highest values.

target: T1, Ybr033w (UniProt P38073); test: PBM E-score (8-mer binding enrichment) (E-score (-0.5 to 0.5)); higher = stronger / more preferred TF binding; conditions: protein concentration: 200 nM; construct: GST-full length
T1 sequence: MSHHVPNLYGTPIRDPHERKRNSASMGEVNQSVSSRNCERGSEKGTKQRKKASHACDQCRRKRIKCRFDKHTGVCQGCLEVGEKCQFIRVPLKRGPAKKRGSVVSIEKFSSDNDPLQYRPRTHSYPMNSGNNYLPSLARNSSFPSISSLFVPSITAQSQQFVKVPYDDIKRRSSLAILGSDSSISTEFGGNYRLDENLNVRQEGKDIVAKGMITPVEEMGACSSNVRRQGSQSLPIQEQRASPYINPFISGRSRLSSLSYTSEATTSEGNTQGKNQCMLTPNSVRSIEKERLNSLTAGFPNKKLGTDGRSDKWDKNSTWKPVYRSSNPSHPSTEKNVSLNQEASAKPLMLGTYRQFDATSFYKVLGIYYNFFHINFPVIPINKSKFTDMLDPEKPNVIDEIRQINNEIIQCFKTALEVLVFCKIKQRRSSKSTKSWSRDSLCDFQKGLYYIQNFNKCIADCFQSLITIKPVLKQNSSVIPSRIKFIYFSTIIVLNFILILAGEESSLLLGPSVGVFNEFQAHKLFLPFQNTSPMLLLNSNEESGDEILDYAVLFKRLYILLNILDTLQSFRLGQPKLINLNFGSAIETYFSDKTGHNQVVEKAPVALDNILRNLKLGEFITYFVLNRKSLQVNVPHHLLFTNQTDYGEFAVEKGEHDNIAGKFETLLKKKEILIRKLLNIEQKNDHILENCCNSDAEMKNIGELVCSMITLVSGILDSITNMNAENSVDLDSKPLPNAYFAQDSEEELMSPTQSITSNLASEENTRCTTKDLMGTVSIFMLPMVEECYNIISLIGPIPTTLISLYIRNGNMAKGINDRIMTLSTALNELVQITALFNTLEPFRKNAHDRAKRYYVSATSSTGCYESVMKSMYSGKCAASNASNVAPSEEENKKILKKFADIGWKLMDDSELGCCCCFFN
Experimental: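 Universal 'all 10-mer' protein binding microarrays (Agilent AMADID 015681) probed with GST-tagged S. cerevisiae TFs (full-length or DBD) made by in vitro transcription/translation (PURExpress), about 100-200 nM. Bound TF was detected with fluorescent anti-GST. Each ungapped 8-mer (which stands for itself and its reverse complement) is scored by the PBM enrichment score (E-score), a modified Wilcoxon-Mann-Whitney statistic from -0.5 to +0.5, computed with the Universal PBM Analysis Suite. Scale: above 0.35 generally sequence-specific binding.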

| Sequence | PBM E-score |
| --- | --- |
| ACTAATTA | 0.281 |
| AGGATGCC | -0.102 |
| TAATTATA | 0.382 |
| CCCACCAC | -0.0659 |
| AAACTTAT | 0.379 |
| AATCTTTC | 0.00719 |
| CTTGAATA | 0.155 |
| CGAAATAA | 0.264 |
| ACAATATC | 0.293 |
| CTTTAGTA | 0.0159 |
| AAGCCATA | 0.0179 |
| TCTCGACA | 0.0966 |
| GGTTAATA | 0.209 |
| CCTGCCAG | -0.2 |
| AATCATCA | 0.17 |
| TAGGAGGA | 0.0316 |
| ATTGTTTC | 0.199 |
| CATTTCAA | 0.242 |
| GCAAATTA | 0.106 |
| AACTTATA | 0.353 |
| AAAATCCA | 0.339 |
| TAAACTCA | 0.147 |
| CGCCCCAA | -0.118 |
| AATAAAAT | 0.304 |
| ATTTCCCC | -0.0347 |

| Sequence | PBM E-score |
| --- | --- |
| TTACCTAA | 0.156 |
| ATCGTTTC | 0.184 |
| ACTACTAA | 0.173 |
| CAGCACTC | 0.0472 |
| AAAATACG | 0.171 |
| ATACAAAA | 0.311 |
| AGCTAATA | 0.078 |
| TCATAACA | 0.23 |
| GGAACGAA | 0.104 |
| ACGGAACT | 0.0148 |
| AATTGATC | 0.354 |
| CAAAAATA | 0.316 |
| AGATCAAC | 0.0509 |
| CGCAAGCC | 0.0476 |
| ATAATATG | 0.273 |
| ATTCCGAG | 0.242 |
| CATTCTAA | 0.165 |
| AGTTTATA | 0.215 |
| GGCCAATA | -0.0498 |
| ACGGAAGA | 0.338 |
| AACCCCGA | -0.0425 |
| CCACCCTC | -0.0745 |
| GACTTTAC | 0.03 |
| TATCAATA | 0.257 |
| ACGAATAC | 0.0881 |

| Sequence | PBM E-score |
| --- | --- |
| GAACAATC | 0.323 |
| GATACATC | -0.0274 |
| AGTTCTAC | 0.0539 |
| AGGAATAA | 0.364 |
| GAGTCGAA | 0.173 |
| AGGATTAC | 0.106 |
| AATCCTAA | 0.0561 |
| ATAAACAA | 0.326 |
| AAAAAGTT | 0.314 |
| ATAACAAA | 0.29 |
| GAATACTA | 0.204 |
| GATTAAAC | 0.17 |
| CCCCAAGA | -0.0572 |
| CAATATTA | 0.27 |
| AACTTGAG | -0.167 |
| AAGTTGAA | 0.0758 |
| AAAATAGC | -0.0427 |
| AATAGGAC | 0.0355 |
| AGCCTATA | 0.0186 |
| CAGAGTGC | -0.126 |
| AATGTTCA | 0.0556 |
| AATTAATA | 0.429 |
| ATTCGAGA | 0.023 |
| GGATAACA | 0.0661 |
| CACAGTCG | -0.125 |

| Sequence | PBM E-score |
| --- | --- |
| GCTGAGGA | -0.194 |
| ACCAGTAT | -0.104 |
| CTAAACAA | 0.112 |
| CGAGACCC | -0.167 |
| CCCCTTCG | -0.317 |
| CGTTCTAC | 0.00885 |
| AACAAGAT | 0.221 |
| TCTAAGCA | -0.00029 |
| GCGCGATA | 0.181 |
| TTACAAAA | 0.268 |
| CTTCCGAA | 0.208 |
| ACAAGAAA | 0.206 |
| AATTAATC | 0.341 |
| GTATTCCA | -0.0248 |
| ACGAATAA | 0.0842 |
| ATATTGAT | 0.39 |
| AATGCATG | 0.0293 |
| CAGGTAGA | -0.138 |
| ATTAAACG | 0.27 |
| ATTTCCGC | 0.15 |
| CGGAATAA | 0.468 |
| CTTAGCTC | -0.12 |
| AGCACAGC | 0.0732 |
| CTCCATGA | 0.0454 |
| ACGAGTGC | -0.0558 |

| Sequence | PBM E-score |
| --- | --- |
| CCAAGAAA | 0.167 |
| AAGATAAT | 0.307 |
| AGATATAG | 0.171 |
| CTTTGTTC | 0.111 |
| AGGAAGAA | 0.36 |
| AACAAACC | 0.105 |
| CAACGTTG | 0.156 |
| ACGGATTA | 0.233 |
| CCATAATA | 0.264 |
| AGAAATTC | 0.178 |
| ACAATCCC | 0.0235 |
| GCGGAATA | 0.293 |
| CTTTTCCA | -0.0875 |
| CGATAATA | 0.0851 |
| CTAGCATA | 0.137 |
| TAAAGGTA | 0.0512 |
| CTATTTGA | 0.227 |
| CAATGCTA | 0.115 |
| ATTAAGCC | 0.0562 |
| TACGACTA | 0.0548 |
| ATATCCAC | 0.145 |
| AGGATTAT | 0.306 |
| ACCAAGCG | -0.0846 |
| CCGGATGA | 0.289 |
| AACAAAAA | 0.212 |

| Sequence | PBM E-score |
| --- | --- |
| CCAATTAA | 0.215 |
| GAGACACC | -0.216 |
| CAAATATC | 0.269 |
| GAGCAAAA | 0.0833 |
| CTATCAGA | -0.0376 |
| ATGCCCGA | -0.106 |
| CATATACA | 0.324 |
| CAATACTC | 0.193 |
| AGATTTCC | 0.135 |
| ACTAGCCA | 0.0538 |
| ATACGTAT | 0.207 |
| ATTATTAG | 0.152 |
| CCCATCCA | -0.158 |
| ACCCTTCC | -0.0151 |
| AATGATAT | 0.298 |
| AATTAGCG | 0.161 |
| AGCAGAGC | -0.0843 |
| ATCCGGAA | 0.403 |
| CTGCAAAC | 0.0506 |
| ATTCCGAC | 0.157 |
| AATTTCCG | 0.325 |
| TCTCAAAA | 0.143 |
| ATTCTTAA | 0.0371 |
| GAATATAA | 0.131 |
| TGCCAACA | 0.0786 |

| Sequence | PBM E-score |
| --- | --- |
| CAAAAATC | 0.236 |
| CTTACTTA | 0.0259 |
| GTGGAATA | 0.262 |
| TCATCGGA | 0.109 |
| ATTCATCC | 0.349 |
| GATAAATA | 0.4 |
| ATCATGAC | 0.0647 |
| GTAAACAA | 0.298 |
| CGGGAAAA | 0.298 |
| GAAAAATC | 0.381 |
| GACTAGTA | 0.0157 |
| ATAGTAAC | 0.116 |
| GAGTTTTA | 0.146 |
| ATATTTTC | 0.342 |
| ACGGAACC | -0.0347 |
| AGAAGAAA | 0.0907 |
| GAATACTC | 0.0489 |
| CCTGAGCA | -0.075 |
| GGGGGTAC | -0.254 |
| ATGTTCCG | 0.458 |
| GGATAAGA | -0.0485 |
| TATAAAAA | 0.253 |
| CGGTGCGC | -0.156 |
